# Source: PubChem BioAssay
# Rows were chosen to be rich in hits. Some 4.6% of all compounds tested hit in one or more screens of this group.
# ssDAF12 agonist: S. stercoralis DAF-12 nuclear receptor activators, primary screen, cell-based, luminescence, HEK293, GRIP1 co-expression, lit1-tk-luc; HEK293 ssDAF-12/GRIP1 lit1-tk-luc reporter; % of 3 µM dafachronic acid response; activation, % at 6.8 µM; hit rate 1% among 370,000; AID 652126, 2013;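 active means activation above the mean over all tested compounds plus 3 SD, cut at about 0.9% in these data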;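 further: 0% = DMSO-only wells and 100% = 3 µM delta7-dafachronic acid wells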
# hgDAF-12 ag: H. glycines DAF-12 receptor agonists, primary screen, cell-based, luminescence, HEK293, GAL4 fusion, UAS-luciferase. Nuclear hormone receptor DAF-12 (Heterodera glycines), GAL4 fusion. HEK293 GAL4-hgDAF12 UAS-luciferase reporter, agonist luminescence; normalized to butyrate control. activation, % at 6.8 µM. hit rate 1.8% among 370,000. AID 687014, 2013;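 active means activation above a cutoff set at the mean of all screened compounds plus 3 SD, cut at about 10% in these data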;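 further: 0% = DMSO wells and 100% = sodium butyrate wells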
# DAX1 inh-1: DAX1 (NR0B1) inhibitors on StAR promoter, primary screen, cell-based, luminescence, SF-1 (NR5A1), full-length DAX-1 | HEK293T StAR-luciferase reporter, SF-1/DAX-1 repression relief | inhibition, % at 6.8 µM | hit rate 1.1% among 370,000;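 active means inhibition above the mean over all tested compounds plus 3 SD, cut at about 3.6% in these data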;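 further: 0% = DAX-1 cells with DMSO and 100% = cells lacking DAX-1 with DMSO; higher inhibition means more luminescence from relief of DAX-1 repression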
# hcDAF-12 act: H. contortus DAF-12 nuclear receptor activators, primary screen, cell-based, luminescence, HEK293, lit1-tk-luc reporter; HEK293 hcDAF-12 lit1-tk-luc reporter; 0% DMSO, 100% Δ7-dafachronic acid; activation, % at 6.8 µM; hit rate 1.4% among 370,000;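 active means activation above the mean of all tested compounds plus 3 SD, cut at about 5.5% in these data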;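 further: 100% = response to 3 µM Δ7-dafachronic acid high control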
# DAX1 inh-2: DAX1 (NR0B1) inhibitors, primary screen, cell-based, HEK293, Gal4-DAX1, luciferase luminescence. AID 504766, 2011. hit rate 0.99% among 340,000. inhibition, % at 6.75 µM. Nuclear receptor subfamily 0 group B member 1 (Homo sapiens), P51843. HEK293 Gal4-DAX1 luciferase reporter;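 active means inhibition above the mean over all tested compounds plus 3 SD, cut at about 4.2% in these data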;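 further: 0% = DAX1-transfected cells with DMSO and 100% = empty-vector control cells with DMSO; inhibition shows as a rise in luminescence from relieved DAX1 repression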
# Wee1 stabilizer: Wee1 degradation inhibitors, primary screen, cell-based, HeLa, Wee1K328M-luciferase, luminescence; hit rate 1.2% among 220,000; HeLa Luc-Wee1K328M stability; 100% = proteasome inhibitor MG132 effect; Wee1-like protein kinase (Homo sapiens), P30291; AID 1321, 2008; reporter increase, % at 5 µM;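 active means activation above the mean of all tested compounds plus 3 SD, set per screening run, cut at about 8.8% in these data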;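 further: cells exposed to compound for 20 h before luminescence read; 0% = DMSO alone and 100% = MG132 at 30 µM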
# Active calls of the source: *; / = not tested or not shown.
SMILES,ssDAF12 agonist,hgDAF-12 ag,DAX1 inh-1,hcDAF-12 act,DAX1 inh-2,Wee1 stabilizer
COc1ccc(C(=O)C=Cc2cccs2)c(O)c1,-1,11*,3,2,0,/
COc1ccc(OC)c(S(=O)(=O)N2CCC(C(=O)Nc3ccccc3)CC2)c1,0,-4,-1,0,2,0
CC(C)(C)c1ccc(CNc2nc(-c3ccccn3)nnc2-c2ccccc2)cc1,-2,-12,/,-5,/,/
NC(N)=N/N=C/c1ccccc1OC(F)F,-2,-1,0,0,-1,-2
COc1ccccc1CNS(=O)(=O)c1cccs1,0,-1,-1,0,5.8*,/
CC(O)(c1cccnc1)c1nc(-c2cccc(C#N)c2)cs1 (centres undefined),-1,0,-1,-2,/,/
O=C(/C=C/c1ccccc1)c1ccc2c(c1)OCCCCO2,0,12*,2,4,2,1
COC(=O)Nc1ccccc1C(=O)N1CCC(O)(c2ccc(Cl)cc2)CC1,0,1,-1,-1,0,-1
COc1ccc(NC(=O)C(NC(=O)Cc2cccs2)c2ccc(C)cc2)cc1 (centres undefined),-1,7,0,-1,4.7*,3
Cc1sc2nc(-c3ccccc3)[nH]c(=O)c2c1-c1ccccc1,/,/,/,/,/,-1
CS(=O)(=O)c1ccc2nc(NC(=O)C3COc4ccccc4O3)sc2c1 (centres undefined),-1,3,1,0,0,0
Clc1ccc(/C=N/NC(=Nc2ccccc2)c2ccccn2)c(Cl)c1,0,12*,3,6,3,-1
CSCCC(NC(=O)c1ccco1)C(=O)Nc1ccc(C)cn1 (centres undefined),0,2,3.8*,3,3,/
CN1OC[C@@H]2CN(S(=O)(=O)c3ccccc3)[C@H](c3ccc(-n4ccnc4)cc3)C[C@@H]21,-1,-1,-1,0,/,/
CCc1nc2ccc(C(=O)NCCC(C)C)cn2c1N(C)Cc1nccs1,-2,-2,-2,-3,/,/
COc1cc(NC(=O)C/C(C)=N/NC(=O)c2cccc(O)c2)c(OC)cc1Cl,0,12*,1,6.1*,3,1
CC(C)Oc1cccc(C(=O)NC(=S)Nc2cccnc2)c1,0,7,1,2,1,2
COc1ccc2nc(NNC(=O)C3COc4ccccc4O3)sc2c1 (centres undefined),1.3*,6,0,6.2*,0,4
CC(=Cc1ccccc1)C=C1SC(=S)N(CCCC(=O)Nc2ccc(C(=O)O)cc2)C1=O,-2,2,4.2*,0,/,/
COc1ccc(-c2csc(NC3CCCCC3)n2)c(OC)c1,-2,-4,-1,-2,0,/
COc1ccc(C)c2sc(=NC(=O)c3ccc(C(C)=O)cc3)n(C)c12,0,13*,2,2,4.7*,-3
O=c1c2ccccc2oc2ccc(Oc3ccccc3)cc12,0,9,2,3,5.1*,/
CCN(CC)CCCNC(=O)C1CCN(c2ncnc3c2sc2cccc(F)c23)CC1,1.0*,0,1,2,0,2
O=C(N/N=C\c1ccc(-c2cccc(Cl)c2)o1)C(=O)NC1CCCC1,-1,0,0,0,7.0*,-3
CCOC(=O)c1[nH]c2ccccc2c1NC(=O)CC(C)C,0,-2,0,4,0,/
